Results reported in PubChem BioAssay AID1259313 (Sanford-Burnham Center for Chemical Genomics, 2017).
The whole screen tested about 340,000 compounds, of which about 8,500 (2.5%) were called active. This excerpt belongs to a sample that is enriched for actives. A number with no mark means an inactive call.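 How the source made its calls: active means melting temperature shift of at least 10% of the positive control shift, at one fixed dose; inactive means the rest.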

test system: Glutamate receptor ionotropic, NMDA 3A (GRIN3A) ligand-binding domain; experiment: binders of NR3A ligand-binding domain, primary screen, biophysical, differential scanning fluorimetry, uHTS (AID 1259313); settings: NR3A LBD differential scanning fluorimetry, at 25 µM, stronger effect = higher value, 0% = protein alone, 100% = glycine-bound protein

Row | Structure (SMILES) | Tm shift relative to glycine control
1 | S=C(Nc1ccccc1)Nc1ccc2ccccc2c1 | 12.3% (active)
2 | O=C(COC(=O)c1ccco1)Nc1ccc(Cl)cn1 | -4.19%
3 | COc1ccc(CN(C)Cc2nc3cc(OC)c(OC)cc3c(=O)[nH]2)c(OC)c1 | -1.12%
4 | COc1ccc(CNC(=O)COc2cccnc2[N+](=O)[O-])cc1 | 1.77%
5 | Nc1cc(=O)nc(SCc2ccccc2)n1Cc1ccco1 | 10.8% (active)
6 | Cc1[nH]nc(-c2ccc(OCc3cnn(-c4ccccc4)c3)cc2O)c1Oc1ccc(Cl)cc1 | 22.7% (active)
7 | COCCn1nnnc1C(c1ccccc1Cl)N1CCN(c2ccccc2OC)CC1 (stereo unspecified) | 2.04%
8 | COc1cc(NC(=O)c2cccs2)ccc1NC(=O)c1ccccc1Cl | 11.9% (active)
9 | Cc1nc(SCC(=O)N2CCc3ccccc3C2)c2c(C)c(C)sc2n1 | -0.44%
10 | CCn1c(SCc2ccccc2)nc2cc(OC)c(OC)cc2c1=O | -6.11%
11 | COc1cccc(OC)c1C(=O)Nc1sc2c(c1C(N)=O)CCCC2 | -0.3%
12 | Nn1c(SCc2ccccc2)nnc1C1CCCCC1 | 1.23%
13 | Cc1occc1C(=O)Nc1cccc(S(=O)(=O)N2CCOCC2)c1 | 0.26%
14 | COc1ccc(CNC(=O)c2ccc(Br)s2)cc1OC | 1.11%
15 | CN(CC(=O)Nc1ccc(OC(F)F)cc1)S(=O)(=O)/C=C/c1ccccc1 | -9.87%
16 | Cc1ccc(-c2nnc(SCC(=O)N/N=C/c3cccs3)n2-c2ccc(C)cc2)cc1 | -6.78%
17 | CCc1ccc(NC(=O)Cn2nc(C)c([N+](=O)[O-])c2C)cc1 | -12.5%
18 | CC(=O)Nc1ccc(Nc2nc3c(S(=O)(=O)c4ccc(C)c(C)c4)nnn3c3ccccc23)cc1 | 14.7% (active)
19 | COc1ccc2[nH]c3c(c2c1)CCN1C(=O)C(CC(=O)NCc2cccc(C(F)(F)F)c2)C[C@H](C(=O)N2CCOCC2)[C@@]31C (stereo partly specified) | -2.74%

Row | Structure (SMILES) | Tm shift relative to glycine control
20 | COc1cccc(/C=N/Nc2cc(C)nc(-c3ccccc3O)n2)c1O | 30.6% (active)
21 | Cc1cc(C)nc(/N=C2\NC(=O)CC(C(=O)O)N2c2ccc(Cl)cc2Cl)n1 (stereo unspecified) | -1.26%
22 | Cc1nn(-c2ccccc2)c(Cl)c1/C=C/C(=O)c1ccc(O)cc1 | 15.2% (active)
23 | NC(=O)CC[C@@H]1NC(=O)[C@H](CO)NC(=O)c2cc([N+](=O)[O-])cc(I)c2NCC[C@@H](C(N)=O)NC1=O | -0.81%
24 | COCC(=O)Nc1ccc(Br)cc1 | -2.19%
25 | COc1ccc(Br)cc1/C=N/NC(=O)c1cccc(S(=O)(=O)N2CCOCC2)c1 | -9.01%
26 | Oc1[nH]c2ccc(Br)cc2c1N=Nc1nn[nH]n1 | 4.42%
27 | Cc1ccc(C)c(OCc2cc(C(=O)N3CCN(c4cnccn4)CC3)no2)c1 | 4%
28 | Fc1cc(F)c2nc(Nc3nc4c(F)cccc4s3)sc2c1 | 17.3% (active)
29 | Cc1ccc(C(=O)N/C(=C/c2cccs2)C(=O)N2CCCCC2)cc1 | -1.69%
30 | N#CCC(=O)NC1CCC(CC2CCC(NC(=O)CC#N)CC2)CC1 (stereo unspecified) | 0.51%
31 | Cc1ccc(S(=O)(=O)N2CCCCC2)cc1C(=O)N1CCN(CCO)CC1 | 2.45%
32 | Cc1oc2c(F)c(F)c(F)c(F)c2c1S(=O)(=O)Nc1cccc(C(F)(F)F)c1 | 29.7% (active)
33 | Cc1cc(-n2nc(C)cc2C)n2ncc(-c3ccccc3)c2n1 | 0.25%
34 | COc1ccc(C)cc1-n1nnnc1SCc1nc2ccccc2c(=O)[nH]1 | 0.31%
35 | N#Cc1ccccc1S(=O)(=O)N1CCN(Cc2c(O)ccc3ccccc23)CC1 | -5.71%
36 | CCCOn1c(-n2nc(C)cc2C)nc2ccccc2c1=O | 1.18%
37 | CC1=C(C)C(=O)OC(C(C)C2CCC3C4CC=C5CC(OC6OC(COC7OC(CO)C(O)C(O)C7O)C(O)C(O)C6O)CC(O)C5(C)C4CCC23C)C1 (stereo unspecified) | -4.54%
38 | O=C(NNC(=O)c1ccccc1O)c1ccccc1O | 2.79%

Row | Structure (SMILES) | Tm shift relative to glycine control
39 | COc1ccc(F)c(-c2nc(CN3CCC(c4ccccc4)CC3)c(C)o2)c1 | -0.88%
40 | COc1ccc2nc(Nc3nc(-c4ccncc4)cs3)sc2c1 | 23.1% (active)
41 | O=C(Nc1ccccc1C(=O)N1CCOCC1)C1CCC(=O)N1C1CCCC1 (stereo unspecified) | -0.29%
42 | CC(=O)N1CCN(CC(C)(C)NS(=O)(=O)c2ccc(C)cc2)CC1 | 1.96%
43 | CCOC(=O)C1=CN(Cc2ccc(Br)cc2)S(=O)(=O)NC1C (stereo unspecified) | -0.08%
44 | CCCN(CCC)C(=S)Nc1cc(C(=O)OC)ccc1C(=O)OC | -5.25%
45 | O=S(=O)(Cc1cc(Cl)nc(-c2cccnc2)n1)c1ccccc1 | 1.48%
46 | CC(=O)c1ccc(N2CCN(S(=O)(=O)c3ccc4c(c3)CC(=O)N4C)CC2)cc1 | 4.97%
47 | CC1CN(C(=O)COC(=O)c2cccc(NS(=O)(=O)c3ccccc3)c2)CC(C)O1 (stereo unspecified) | 2.04%
48 | NC(=O)C1(Nc2ccc(-c3ccccc3)cc2)CCCC1 | 2.37%
49 | COc1ccc(CCNC(=O)Cc2ccc(C)cc2)cc1OC | -3.8%
50 | C/C(=C/C(=O)N1CCN(C)CC1)C(=O)O | -0.35%
51 | Cc1ccc(Nc2nc(CSc3nnnn3-c3ccccc3)cc(=O)[nH]2)cc1 | 10.7% (active)
52 | CCOc1ccccc1Oc1cn[nH]c1-c1ccc(OC)cc1O | -4.92%
53 | O=C(NCc1cccnc1)C(=O)Nc1nc(-c2ccccc2)cs1 | -0.2%
54 | COc1ccccc1-c1nnc(NC(=O)c2ccc3ncsc3c2)o1 | -3.33%
55 | COc1ccccc1NC(=O)Nc1nc(CC(=O)Nc2ccccc2F)cs1 | 27.7% (active)
56 | Fc1ccc(OCc2nn3c(Cn4nnc5ccccc54)nnc3s2)cc1 | 2.39%
